In the library only some 2.8% were active in any assay of this set; here they are far more common.
IP6K1 inh: inhibitors of human IP6K1. AID 1645851. IP6K1 kinase, ADP-Glo luminescence, 2 h; stronger effect = lower value. Q92551. hit rate 0.81% among 140,000. activity change, % (series mostly up to about 58 µM); in the data active = activity change below about -25%; note: % is set by controls: 0 for no effect and ±100 for the full control effect
Target sequence (Q92551 whole entry, looked up): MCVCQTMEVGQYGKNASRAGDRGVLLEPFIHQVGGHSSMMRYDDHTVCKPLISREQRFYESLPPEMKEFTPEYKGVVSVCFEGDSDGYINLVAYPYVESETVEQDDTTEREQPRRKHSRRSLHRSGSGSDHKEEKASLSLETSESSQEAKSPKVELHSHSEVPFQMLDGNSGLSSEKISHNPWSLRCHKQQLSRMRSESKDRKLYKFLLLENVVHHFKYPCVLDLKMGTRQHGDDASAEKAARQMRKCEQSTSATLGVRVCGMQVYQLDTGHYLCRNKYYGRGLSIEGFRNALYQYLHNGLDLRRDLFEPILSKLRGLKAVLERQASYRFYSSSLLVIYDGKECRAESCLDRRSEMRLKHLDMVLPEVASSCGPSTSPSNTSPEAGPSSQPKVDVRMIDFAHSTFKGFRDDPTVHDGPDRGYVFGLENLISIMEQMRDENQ
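ADP-Glo luminescence measures ADP made by human IP6K1 during a 2 h RT reaction with ATP/IP6 (mix at 1.3 mM/130 uM); top library doses 57.5 and 19.1 uM final.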
SNCA expr inhib: SNCA gene expression inhibition; AID 1671194; Potency, µM (series often up to 57.2 µM), without a hit: at the highest dose activity change, negative = inhibition, most hits filed as inhibitors; HEK-293 SNCA-luciferase knock-in, luminescence, 24 h; hit rate 0.17% among 140,000;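 note: potency is the fitted concentration of half-maximal effect; plate controls were DMSO cells for no effect and cell-free wells for full effect; nearly all actives have a fitted effect of over 45% in size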
KDM5B inhibitor: blocks human KDM5B histone demethylase activity | Q9UGL1 | KDM5B demethylase, FDH-coupled NADH fluorescence (FDH is formaldehyde dehydrogenase) | Potency, µM (highest dose often 57.7 µM), usual class: inhibitors | hit rate 2.6% among 220,000 | AID 1347165; note: potency is the fitted concentration of half-maximal effect; 0% is about no effect; nearly all actives have a fitted effect of over 70% in size
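Here, H3K4me3 peptide (12.5 µM in substrate mix) is demethylated by KDM5BΔAP, 200 nM final, after 10 min compound exposure. Formaldehyde product is coupled through FDH (0.25 U/mL in mix) to NADH fluorescence; 30-min ΔRFU feeds dose-response curves.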
SNCA viab count: counter-screen for SNCA expression inhibitors: cell viability | AID 1671193 | hit rate 0.12% among 150,000 | Potency, µM (series often up to 57.1 µM), for inactives: at the highest dose activity change, negative = cytotoxicity, most hits filed as cytotoxic | HEK-293-SNCA-luc viability, GF-AFC fluorescence, 24 h;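 note: potency is the fitted concentration of half-maximal effect; 0% = DMSO-treated cells and -100% = medium-only wells without cells; nearly all actives have a fitted effect of over 30% in size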
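Cytotoxicity counterscreen: after 24 h compound treatment of genome-edited SNCA-luciferase HEK-293 cells, live-cell protease substrate GF-AFC read by fluorescence after 30 min; activity scaled between DMSO (0%) and medium-only (-100%), curves Hill-fitted.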
Active calls of the source: *; i = inactive; ? = inconclusive; . = no result shown; [ ] = another dose, or the depositor's remark. Unless noted, calls come from the whole dose curve; as a rule, active = well fitted curve in the direction sought with a large enough effect; inconclusive = small, poorly fitted or top-dose-only effect, or another doubt; inactive = no such curve, though single readings can be large; an effect the other way counts as inactive or inconclusive.

SMILES	IP6K1 inh	SNCA expr inhib	KDM5B inhibitor	SNCA viab count
Cc1nn(-c2ccccc2)c2c1C(C)N(C1CN(C(=O)c3ccccc3Cl)C1)C2=O (stereo unspecified)	13	.	.	.
CCCc1noc(-c2ccn3c(CNC(=O)c4ccc(F)c(Cl)c4)nnc3c2)n1	6	-12%	?	10%
O=C(CN1CC2CC(C1)[C@H]1CCCC(=O)N1C2)NCCCN1CCc2ccccc2C1 (stereo partly specified)	38	-17%	?	7%
O=C(Cn1c(=O)oc2ccccc21)NCC1Cn2cccc2CN1Cc1ccccc1 (stereo unspecified)	-1	0%	.	0%
COc1ccc(CNC(=O)C2CCN(S(=O)(=O)c3ccc(C)cc3)CC2)cc1	16	-8%	i	3%
N#Cc1ccc(COc2ccc(C#N)cc2)cc1	.	.	i	.
Oc1ccccc1CN1CCNc2cc(Nc3ccccc3)ncc2C1	-15	16%[87.6 µM]	i	?
COc1ccc(-c2ccnc3nc(C4CCCO4)nn23)c(F)c1 (stereo unspecified)	0	-4%	25µM*	-8%
COc1ccc(-c2ccc3nnc(CNC(=O)c4sccc4C)n3n2)cc1	-11	50%	32µM*	1%
O=C(CCc1nc2ccccc2s1)NCC1Cn2cccc2CN1Cc1ccccc1 (stereo unspecified)	-5	-8%	25µM*	6%
CCN(Cc1ccccc1)C(=O)C1CCCCC(=O)N1Cc1ccccc1 (stereo unspecified)	-7	-19%	.	-21%
c1cncc(-c2nc3ccncc3[nH]2)c1	1	4%[87.6 µM]	?	4%[87.6 µM]
O=C(Cc1ccccc1Cl)NCc1nnc2cc(-c3nc(C4CC4)no3)ccn12	4	-3%	16µM*	4%
O=C(NCc1nnc2ccc(-c3ccccc3)nn12)c1ccc(F)c(F)c1	-4	?	28µM*	?
CSCC(=O)N[C@H]1CCN2C(=O)c3cc(-c4cccs4)ccc3NC(=O)[C@H]12	62	20%[87.6 µM]	35µM*	-11%[87.6 µM]
CCCNC(=O)N1CCCCCC1CN1CCCC1 (stereo unspecified)	-14	?	25µM*	-5%
CCN(CC)c1cc(CCC(=O)NCCN2CCCCCC2)ccn1	13	-15%	28µM*	-20%
COC(=O)CNC(=O)c1nc(-c2ccccc2OC)c2ccccn12	13	63%	89µM*	3%
Brc1ccc(-c2ccnc3ncnn23)s1	-4	38%	i	-3%
CSc1ccc(-c2nc3c([nH]2)CC(C)(C)CNC3=O)cc1	-3	29%	28µM*	-20%
COc1ccc(-c2cc(N3CCCC(NC(=O)c4cccc5[nH]ccc45)C3)n[nH]2)cc1 (stereo unspecified)	2	6%	25µM*	?
O=C(c1ccc2ncccc2c1)N1CCc2c(nc3cc[nH]n3c2=O)C1	31	78%	?	0%
COc1ccc(CC(=O)N2CCn3c(nn(-c4ccc(C)cc4)c3=O)C2)cc1	5	-16%	i	-2%
COCc1nc(NCc2cn3cc(C)sc3n2)cc(C2CC(N)C2)n1 (stereo unspecified)	-11	6%	?	4%
C=C1C(=O)O[C@@H]2C/C(C)=C\C(=O)/C=C(\C)[C@@H](OC(=O)/C(C)=C\C)[C@H](O)[C@@H]12	7	.	.	15µM*
SMILES	IP6K1 inh	SNCA expr inhib	KDM5B inhibitor	SNCA viab count
Cc1ccc([S+](=O)([O-])N2CCCC2C(=O)N2CCC(N3Cc4cccn4C3=O)CC2)cc1 (stereo unspecified)	4	-5%	.	-7%
Cc1cccc(CSc2nnc(CCCCCN)o2)c1	-18	14µM*	i	7%
O=C(NCc1cccc(F)c1)c1ccc(N2CC3CC(C2)[C@H]2CCCC(=O)N2C3)nc1 (stereo partly specified)	33	3%	i	-5%
c1ccc2oc(-c3ccnc4nc(C5CCC5)nn34)cc2c1	-4	21%	11µM*	4%
COc1ccc(-c2csc(NC(=O)Cc3nc4nc(C)cc(C)n4n3)n2)cc1Cl	.	.	i	.
Cc1ccc2c(C(=O)N3CCN(c4ccccc4F)CC3)cc(NC(=O)C(C)C)cc2n1	6	-28%	?	-3%
Cc1noc(-c2ccc3c(c2)OCO3)c1C(=O)NCc1cc(F)cc(F)c1	-11	21%	28µM*	2%
COc1cc2c(cc1OC)C(C[C@H]1CN(C(=O)Nc3cccc(C(C)=O)c3)CC[C@H]1CC(=O)O)=NCC2	5	-18%	28µM*	3%
CCOCCCNC(=O)N1CCC(Cc2nc(-c3ccncc3)n[nH]2)CC1	-9	-25%	32µM*	0%
O=C(CSc1nnc2n(-c3ccccc3)c(=O)c3ccccc3n12)Nc1ccc(OC(F)F)cc1	.	.	i	.
O=C(CSc1nnc(-c2cccs2)n1C1CC1)N1CCN(c2ncccn2)CC1	.	.	i	.
O=C1COc2ccc(Nc3ccccc3)nc2CN1Cc1ccccc1	-21	-28%[87.6 µM]	?	-6%[87.6 µM]
Cc1ccc(-c2cn3c(n2)CO[C@@H](CNS(C)(=O)=O)C3)cc1	3	35%[87.6 µM]	40µM*	-2%[87.6 µM]
COCCOCc1nc(C2CCN(S(=O)(=O)c3cc(F)ccc3F)CC2)no1	-10	9%	i	6%
CNC(=O)c1cnn2ncccc12	-4	-9%[87.6 µM]	32µM*	-1%[87.6 µM]
NC(=O)Cn1ccc2cc(OCC3CCN(c4cc(NC5CC5)ncn4)CC3)cnc21	-11	-27%[87.6 µM]	40µM*	-20%[87.6 µM]
Cc1cccc(C)c1-c1nc(C(=O)NCc2ccsc2)n2ccccc12	-1	13%	32µM*	6%
COc1ccccc1-c1ccc2c(n1)CN(Cc1ccccc1C)C(=O)CO2	5	-4%[87.6 µM]	?	-4%[87.6 µM]
COc1cccc(CC(=O)NCC2Cn3cccc3CN2Cc2ccccc2)c1 (stereo unspecified)	-14	106%	.	2%
COc1ccc(-c2ncc3c(n2)OCCN(C)C3=O)cc1OC	-4	73%[87.6 µM]	28µM*	3%[87.6 µM]
COc1ccc(CNC(=O)C[C@@H]2c3nc(NC(=O)c4c(F)cccc4F)sc3C[C@@H]3[C@](C)(CO)[C@H](O)CC[C@]32C)cc1	-10	-5%	28µM*	0%
Cc1ccc(-c2nc3cnccn3c2NCCC(=O)NCc2ccco2)cc1	1	?	28µM*	?
CS(=O)(=O)N(Cc1cccnc1)C1CN(C(=O)c2ccc3cc[nH]c3c2)C1	3	-6%	32µM*	2%
CC(Cc1cccnc1)Nc1cc(-c2ccccc2F)nc2ccnn12 (stereo unspecified)	-15	-5%	28µM*	-4%
Cc1noc2c(-c3cccnc3N(C)C)cc(-c3ccccc3)nc12	-19	13%[87.6 µM]	32µM*	10%[87.6 µM]
COc1cccc(-c2cc(-c3c(C)noc3C)c3cncn3c2)c1	-11	9%[87.6 µM]	?	-8%[87.6 µM]
CC(C)Cc1nc2nccc(-c3ccccc3)n2n1	-6	11%	28µM*	2%
COc1ccc(-c2nnc(SCC(=O)NCc3ccco3)n2C2CCCCC2)cc1OC	.	.	i	.
CC1(CCCCN2CCOCC2)COc2ccc(C(=O)NCc3ccc(F)cc3)cc2N1 (stereo unspecified)	-1	-8%	28µM*	5%
COc1ccc(-c2ccc3c(c2)C(=O)N2CCN(C(=O)CC(C)(C)C)C[C@@H]2C(=O)N3)cc1	7	-10%[87.6 µM]	28µM*	-1%[87.6 µM]
